Test results reported in PubChem BioAssay AID1159580 (chemical genetic matrix, 2015).
The whole screen tested about 5,500 compounds, of which about 2,000 (36%) were called active. Roughly 18% stayed inconclusive and do not appear here. Rule as the data show it: active = normalized growth mostly below about 0.91 (no sharp cut-off); inconclusive = no clear call, values can overlap the other calls; inactive = mostly above about 0.92. This is one part of the list.

Experiment: chemical genetic growth profiling, strain panel (AID 1159580);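 also: tested at 20 µM; growth read once vehicle control cultures reached saturation at 30 °C; 1 = growth at the plate median or of vehicle wells; lower values mean less growth of the strain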
Conditions: growth OD

Measured: normalized growth

CN(C)CCOC(=O)C(c1ccccc1)C1(O)CCCC1 (centres undefined)
inactive: S. cerevisiae deletion strains, locus YJR075W, strain HOC1, stronger effect = lower value 1.01 | S. cerevisiae deletion strains, locus YKL009W, strain mrt4, stronger effect = lower value 1.02 | S. cerevisiae deletion strains, locus YKL068W, stronger effect = lower value 1.01 | S. cerevisiae deletion strains, locus YKL085W, strain MDH1 (second series), stronger effect = lower value 1.04 | S. cerevisiae deletion strains, locus YKL085W, strain MDH1, stronger effect = lower value 1.04 | S. cerevisiae deletion strains, locus YKL160W, strain elf1, stronger effect = lower value 0.988 | S. cerevisiae deletion strains, locus YKR001C, strain vps1, stronger effect = lower value 1.03 | S. cerevisiae deletion strains, locus YKR026C, strain gcn3, stronger effect = lower value 0.973 | S. cerevisiae deletion strains, locus YKR091W, strain srl3, stronger effect = lower value 0.982 | S. cerevisiae deletion strains, locus YLL001W, strain dnm1, stronger effect = lower value 0.957 | S. cerevisiae deletion strains, locus YLL026W, stronger effect = lower value 0.985 | S. cerevisiae deletion strains, locus YLL041C, strain sdh2, stronger effect = lower value 0.99 | S. cerevisiae deletion strains, locus YLR027C, strain aat2, stronger effect = lower value 0.985 | S. cerevisiae deletion strains, locus YLR039C, strain RIC1, stronger effect = lower value 1.04 | S. cerevisiae deletion strains, locus YLR058C, strain SHM2, stronger effect = lower value 1.01 | S. cerevisiae deletion strains, locus YLR102C, strain apc9, stronger effect = lower value 1 | S. cerevisiae deletion strains, locus YLR113W, strain HOG1, stronger effect = lower value 1.01 | S. cerevisiae deletion strains, locus YLR221C, strain rsa3, stronger effect = lower value 1.03 | S. cerevisiae deletion strains, locus YLR258W, strain gsy2, stronger effect = lower value 1.01 | S. cerevisiae deletion strains, locus YLR262C, strain YPT6 (second series), stronger effect = lower value 0.995 | S. cerevisiae deletion strains, locus YLR262C, strain YPT6, stronger effect = lower value 1.05 | S. cerevisiae deletion strains, locus YLR268W, strain sec22, stronger effect = lower value 1.01 | S. cerevisiae deletion strains, locus YLR320W, strain mms22, stronger effect = lower value 1.02 | S. cerevisiae deletion strains, locus YLR330W, strain CHS5, stronger effect = lower value 1 | S. cerevisiae deletion strains, locus YLR342W, strain FKS1 (second series), stronger effect = lower value 0.999 | S. cerevisiae deletion strains, locus YLR342W, strain FKS1, stronger effect = lower value 0.958 | S. cerevisiae deletion strains, locus YLR357W, strain rsc2, stronger effect = lower value 0.962 | S. cerevisiae deletion strains, locus YLR370C, strain arc18, stronger effect = lower value 0.995 | S. cerevisiae deletion strains, locus YLR371W, strain rom2, stronger effect = lower value 1.01 | S. cerevisiae deletion strains, locus YLR384C, strain iki3, stronger effect = lower value 0.985 | S. cerevisiae deletion strains, locus YLR418C, strain cdc73, stronger effect = lower value 1.05 | S. cerevisiae deletion strains, locus YML016C, strain PPZ1, stronger effect = lower value 1 | S. cerevisiae deletion strains, locus YML032C, strain rad52, stronger effect = lower value 1 | S. cerevisiae deletion strains, locus YML120C, strain ndi1, stronger effect = lower value 0.988 | S. cerevisiae deletion strains, locus YML124C, strain tub3, stronger effect = lower value 1.01 | S. cerevisiae deletion strains, locus YMR058W, strain fet3, stronger effect = lower value 0.991 | S. cerevisiae deletion strains, locus YMR078C, strain ctf18, stronger effect = lower value 1.03 | S. cerevisiae deletion strains, locus YMR125W, strain sto1, stronger effect = lower value 0.989 | S. cerevisiae deletion strains, locus YMR129W, stronger effect = lower value 0.986 | S. cerevisiae deletion strains, locus YMR205C, strain PFK2, stronger effect = lower value 0.993 | S. cerevisiae deletion strains, locus YMR223W, strain ubp8, stronger effect = lower value 1.02 | S. cerevisiae deletion strains, locus YMR231W, strain pep5, stronger effect = lower value 0.975 | S. cerevisiae deletion strains, locus YMR307W, strain GAS1, stronger effect = lower value 1.06 | S. cerevisiae deletion strains, locus YNL067W, strain RPL9B, stronger effect = lower value 1.02 | S. cerevisiae deletion strains, locus YNL071W, strain lat1, stronger effect = lower value 1.01 | S. cerevisiae deletion strains, locus YNL153C, strain GIM3, stronger effect = lower value 1.01 | S. cerevisiae deletion strains, locus YNL183C, strain NPR1, stronger effect = lower value 0.944 | S. cerevisiae deletion strains, locus YNL209W, strain ssb2, stronger effect = lower value 1.02 | S. cerevisiae deletion strains, locus YNL233W, strain BNI4, stronger effect = lower value 1.01 | S. cerevisiae deletion strains, locus YNL248C, strain rpa49, stronger effect = lower value 1.03 | S. cerevisiae deletion strains, locus YNL250W, strain rad50, stronger effect = lower value 1.01 | S. cerevisiae deletion strains, locus YNL271C, strain bni1, stronger effect = lower value 1.02 | S. cerevisiae deletion strains, locus YNL298W, strain CLA4, stronger effect = lower value 1.03 | S. cerevisiae deletion strains, locus YNL307C, strain MCK1, stronger effect = lower value 1.02 | S. cerevisiae deletion strains, locus YNL322C, strain KRE1 (second series), stronger effect = lower value 0.985 | S. cerevisiae deletion strains, locus YNL322C, strain KRE1, stronger effect = lower value 0.982 | S. cerevisiae deletion strains, locus YNR049C, strain mso1, stronger effect = lower value 0.987 | S. cerevisiae deletion strains, locus YNR052C, strain pop2, stronger effect = lower value 1.01 | S. cerevisiae deletion strains, locus YOL006C, strain TOP1, stronger effect = lower value 1.04 | S. cerevisiae deletion strains, locus YOL012C, strain htz1 1.15 | S. cerevisiae deletion strains, locus YOL147C, strain pex11, stronger effect = lower value 1.01 | S. cerevisiae deletion strains, locus YOR001W, strain rrp6, stronger effect = lower value 0.97 | S. cerevisiae deletion strains, locus YOR061W, strain CKA2, stronger effect = lower value 1.01 | S. cerevisiae deletion strains, locus YOR069W, strain VPS5, stronger effect = lower value 1.01 | S. cerevisiae deletion strains, locus YOR070C, strain gyp1, stronger effect = lower value 0.997 | S. cerevisiae deletion strains, locus YOR080W, strain dia2, stronger effect = lower value 0.981 | S. cerevisiae deletion strains, locus YOR083W, strain WHI5, stronger effect = lower value 0.952 | S. cerevisiae deletion strains, locus YOR106W, strain vam3, stronger effect = lower value 0.993 | S. cerevisiae deletion strains, locus YOR136W, strain idh2, stronger effect = lower value 1.02 | S. cerevisiae deletion strains, locus YOR144C, strain elg1, stronger effect = lower value 1.01 | S. cerevisiae deletion strains, locus YOR184W, strain ser1, stronger effect = lower value 1.02 | S. cerevisiae deletion strains, locus YOR231W, strain MKK1, stronger effect = lower value 0.997 | S. cerevisiae deletion strains, locus YOR265W, strain rbl2, stronger effect = lower value 0.998 | S. cerevisiae deletion strains, locus YOR270C, strain vph1, stronger effect = lower value 0.957 | S. cerevisiae deletion strains, locus YOR290C, strain snf2, stronger effect = lower value 1.02 | S. cerevisiae deletion strains, locus YOR316C, strain cot1, stronger effect = lower value 1.02 | S. cerevisiae deletion strains, locus YPL051W, strain arl3, stronger effect = lower value 1.02 | S. cerevisiae deletion strains, locus YPL055C, strain LGE1, stronger effect = lower value 1.01 | S. cerevisiae deletion strains, locus YPL078C, strain atp4, stronger effect = lower value 0.961 | S. cerevisiae deletion strains, locus YPL106C, strain sse1, stronger effect = lower value 1.01 | S. cerevisiae deletion strains, locus YPL240C, strain hsp82, stronger effect = lower value 1.01 | S. cerevisiae deletion strains, locus YPL241C, strain CIN2, stronger effect = lower value 0.988 | S. cerevisiae deletion strains, locus YPL256C, strain CLN2, stronger effect = lower value 0.984 | S. cerevisiae deletion strains, locus YPR119W, strain clb2, stronger effect = lower value 1.01 | S. cerevisiae deletion strains, locus YPR141C, strain kar3, stronger effect = lower value 1.03 | S. cerevisiae deletion strains, locus YPR163C, strain tif3, stronger effect = lower value 1.02 | S. cerevisiae deletion strains, locus YPR167C, strain met16, stronger effect = lower value 1.01 | S. cerevisiae deletion strains, strain wtn01, stronger effect = lower value 1.01 | S. cerevisiae strains, strain wild type, stronger effect = lower value 1
